# High-throughput results as filed in PubChem.
# HT1080 IDH1KD tx: qHTS for induction of synthetic lethality in tumor cells producing 2HG: qHTS for the HT-1080-IDH1KD cell line | hit rate 2% among 360,000 | AID 686971, 2013 | Potency, µM (titrated, usually from 46.1 µM), for inactives: top-dose activity, negative = toxicity, hits mostly cytotoxic | HT-1080 IDH1 knockdown viability, ATP luminescence, 48 h;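 further: potency means the concentration at half of the fitted maximal effect; 0% = DMSO wells and -100% = cell-free medium wells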
#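 CellTiter-Glo luminescence after 48 h compound exposure at 37 degrees C of IDH1-knockdown HT-1080 cells in 5% FBS RPMI. %Activity scaled between DMSO wells and cell-free media wells, with curves fitted and assigned curve classes.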
# DT40 TDP1 no CPT: qHTS for Inhibitors of human tyrosyl-DNA phosphodiesterase 1 (TDP1): qHTS in cells in absence of CPT. DT40 Tdp1-/- hTDP1 cells, no CPT, ATP luminescence, 48 h. Potency, µM (series often up to 46.2 µM), inactives show at the top dose activity change, negative = growth inhibition, actives largely listed as inhibitors. hit rate 15% among 420,000. AID 686978, 2013; further: potency means the concentration at half of the fitted maximal effect; nearly all actives have a fitted effect of over 55% in size
#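 DT40 Tdp1-/-;hTDP1 cells, no CPT (DMSO vehicle only), 400 cells/well; compounds pin-transferred; ≥48 hr, 37 °C; CellTiter-Glo 30 min RT dark, luminescence read.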
# HT1080-NT tox: qHTS for induction of synthetic lethality in tumor cells producing 2HG: qHTS for the HT-1080-NT fibrosarcoma cell line; HT-1080-NT fibrosarcoma viability, CellTiter-Glo ATP luminescence, 48 h; Potency, µM (highest dose often 46.1 µM), without a hit: top-dose activity, negative = less viability, usual class: cytotoxic; hit rate 1.6% among 360,000; AID 686970, 2013;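 further: NT is the 2HG producing partner of a matched IDH1 knockdown line; potency means the concentration at half of the fitted maximal effect; 0% = DMSO-treated cells and -100% = media-only wells without cells; nearly all actives have a fitted effect of over 55% in size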
#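 750 cells/well, RPMI + 5% FBS; 2 h settle, compound pin-transfer, 48 h at 37 degrees C. CellTiter-Glo 10 min RT, luminescence. Normalized to DMSO and media-only wells.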
# TDP1 cell CPT: qHTS for Inhibitors of human tyrosyl-DNA phosphodiesterase 1 (TDP1): qHTS in cells in presence of CPT | chicken DT40 Tdp1-/-;hTDP1 cells + 20 nM CPT, ATP luminescence, 48 h | Potency, µM (highest dose often 46.2 µM), inactives show at the highest dose activity change, negative = growth inhibition, usual class: inhibitors | hit rate 12% among 420,000; further: potency means the concentration at half of the fitted maximal effect; nearly all actives have a fitted effect of over 55% in size
#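 Cell growth measured by CellTiter-Glo luminescence after a minimum 48 h, 37 C compound exposure with 20 nM CPT in Tdp1-knockout DT40 cells stably expressing hTDP1, seeded 400/well; qHTS titration format.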
# IL1B secr inh: qHTS for Inhibitors of Inflammasome Signaling: IL-1-beta AlphaLISA Primary Screen | THP-1 LPS/ATP IL-1B secretion, AlphaLISA, 16 h; active compounds read low | activity change, % at 57.5 µM | hit rate 4.7% among 360,000 | AID 743279, 2014; in the data active means activity change below about -50%; inconclusive means mostly about -30% to -49%
#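 Secreted IL-1B measured by AlphaLISA bead assay after 16 h compound exposure of THP-1 cells; compounds (final up to 57.5 uM) added 1 h before LPS (250 ng/mL) and ATP (1.25 mM) stimulation; lower signal means less secretion.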
# The depositor's hits bear a star; ? = inconclusive; . = no result given; ! = a repeat was not active; [ ] = remark or other dose. Only some compounds are listed: those with a hit (about 19% of all), similar ones and a draw of the others. Unless noted, the call rests on the fitted dose curve; in most records, active means well fitted curve in the direction sought with a large enough effect; inconclusive means small, poorly fitted or top-dose-only effect, or another doubt; inactive means no such curve, though single readings can be large; an effect the other way counts as inactive or inconclusive. Unless noted, on the % scale 0 is the no-effect control and ±100 the full control effect.
SMILES,HT1080 IDH1KD tx,DT40 TDP1 no CPT,HT1080-NT tox,TDP1 cell CPT,IL1B secr inh
CC(CCC(=O)O)C1CCC2C3CC[C@@H]4CCCC[C@@]4(C)C3CC[C@@]12C (some centres undefined),.,-7.1%,.,9.6%,.
C[C@@H]1CN([C@H](C)CO)C(=O)c2cc(NC(=O)Nc3ccc(F)cc3)ccc2O[C@@H](C)CCCCO[C@H]1CN(C)S(=O)(=O)c1cccs1,?,25.9µM*,-24.8%,?,?
Cc1ccc(-c2c(C(=O)N/N=C/C3CC=CCC3)nnn2-c2nonc2N)cc1 (centres undefined),-0.4%,?,1.3%,-3.3%,2.8
O=C(COc1ccccc1)NCCSc1ccccc1,0.4%,-26.4%,6.6%,-3.1%,-6.2
CCOC(=O)N1CCN(C(=O)Cn2nc(C)n3nc(-c4ccc(OC)cc4)cc3c2=O)CC1,16.2%,?,5.6%,?,4.4
CC(C)c1ccc(N2C(=O)N(Cc3ccccc3Cl)c3ccccc3S2(=O)=O)cc1,.,18.4µM*,.,?,.
CCC(C)(C)C1CCc2c(sc(N)c2C(N)=O)C1 (centres undefined),-9.9%,20.6µM*,-2.5%,20.6µM*,-15.2
c1ccc(CNc2nc(-c3cccnc3)nc3ccccc23)cc1,7.9%,?,-0.9%,?,-11.1
CCOc1ccc(S(=O)(=O)N2CCC(n3c(C)nc4cccnc43)CC2)cc1,.,11.6µM*,.,20.6µM*,.
CCOc1ccc(Cl)cc1-c1cc(C(=O)Nc2ccc(Br)cc2)[nH]n1,?,18.4µM*,-29.0%,23.1µM*,-24.4
COc1cc(OC)c(OC)cc1/C=N/NC(=S)NCC1CCCO1 (centres undefined),?,?,?,7.31µM*,-8.3
Cn1c(CSCc2ccccc2)nnc1SCC(=O)Nc1ccc(C(=O)O)cc1,5.8%,10.2%,-1.4%,-5.1%,7.9
CCOC(=O)c1c(C)[nH]c(C)c1S(=O)(=O)NCC(=O)Nc1cccc(SC)c1,.,-17.2%,.,?,.
Cc1ccc(C(=O)CC2(O)C(=O)N(CCc3ccccc3)c3ccc(Cl)cc32)cc1 (centres undefined),.,23.1µM*,.,20.6µM*,.
COc1cccc2c1C(=O)C=C(C)C2=O,?,4.61µM*,18.4µM*,2.91µM*,-99.8*
Cc1cccc(N=Nc2c(N)n[nH]c2-c2ccc(Cl)cc2)c1,?,?,?,?,-54.1*
COc1ccc(C(=O)NCCn2cc(SCC(=O)NCC3CCCO3)c3ccccc32)cc1 (centres undefined),-1.0%,-18.7%,-1.8%,-22.5%,16.0
CCc1c(C)nc2cc(-c3ccc(OC)cc3)[nH]n2c1=O,6.6%,14.6µM*,-2.1%,20.6µM*,-6.2
Cc1ccc(CNC(=O)c2ccc(S(=O)(=O)N3CCCCCC3)cc2)cc1,?,4.11µM*,-14.2%,20.6µM*,42.5
O=C(c1ccco1)N1CCN(C(=O)c2[nH]c(C(F)(F)F)nc2-c2ccccc2)CC1,?,?,-15.9%,?,29.8
Cc1cccc(-n2c(C)nc3cc(C(=O)NCCC4=CCCCC4)ccc32)c1,.,?,.,14.6µM*,.
C=CCNC(=S)Nc1ccc2nc(C)c(C)nc2c1,4.6%,18.4µM*,3.2%,?,11.3
CCCCOc1ccc(S(=O)(=O)n2c(C)nc3ccccc32)cc1,-3.8%,?,?,?,0.9
COC(=O)/C=C1/SC(=NC(=O)c2ccccc2)NC1=O,15.1%,20.6µM*,13.3%,?,-3.3
CCOc1ccc(Cl)cc1-c1cc(C(=O)Nc2cc(OC)c(OC)c(OC)c2)[nH]n1,?,16.4µM*,?,20.6µM*,-16.2
SMILES,HT1080 IDH1KD tx,DT40 TDP1 no CPT,HT1080-NT tox,TDP1 cell CPT,IL1B secr inh
Cc1ccc2c(c1)COc1c3ccc(C(=O)O)cc3nn1-2,-18.1%,-18.2%,-27.4%,-16.7%,3.8
CCN(CC)CCCNC(=O)CCc1c(C)nc2c(c1C)c(=O)n(C)c(=O)n2C,.,?,.,-27.8%,.
CCCOc1ccc(CSc2ncn[nH]2)cc1,13.2%,5.8µM*,6.7%,4.61µM*,-21.9
O=C(NCc1ccccc1)c1ccc([N+](=O)[O-])cc1,27.4%,-0.7%,7.9%,-27.2%,0.0
O=[N+]([O-])c1ccc(C[n+]2ccccc2)cc1,8.8%,-2.0%,2.0%,-9.7%,13.5
O=C(CN1CCC(n2nnc3cc(F)ccc32)CC1)N1CCc2ccccc2C1,?,14.6µM*,-30.0%,?,-62.4*
Cc1c(Cl)cccc1NC(=O)Cn1c(-c2ccc(F)cc2)noc1=O,-0.1%,-16.4%,1.0%,?,20.0
COCC(=O)NNS(=O)(=O)c1ccccc1[N+](=O)[O-],10.2%,-13.9%,12.7%,-0.1%,1.1
CC(=O)Nc1ccc(O)cc1[N+](=O)[O-],-6.0%,-17.8%,-7.1%,5.6%,25.5
COc1cccc(CN(CC2CCCO2)C(=O)c2cc3ccccc3oc2=O)c1 (centres undefined),-5.4%,-17.4%,2.8%,?,-10.1
CSCCC(NC(=O)c1ccco1)C(=O)Nc1ccc(C)cn1 (centres undefined),-2.5%,1.9%,0.9%,2.7%,6.2
Cc1noc(C)c1CC(=O)N1CCCC(C(=O)c2ccc(C(C)(C)C)cc2)C1 (centres undefined),-2.2%,20.6µM*,1.2%,20.6µM*,14.9
CCCCNc1sc(S(=O)(=O)CC)nc1S(=O)(=O)c1ccc(C)cc1,.,23.1µM*,.,?,.
CCN1CCN(Cc2nc3cc(NC(=O)c4cccc([N+](=O)[O-])c4)ccc3n2CC)CC1,.,-10.3%,.,-11.2%,.
CC1(C)CC(NC(=O)c2ccc(-c3ccc([N+](=O)[O-])cc3)o2)CC(C)(C)N1,-12.8%,?,-13.3%,?,?
CCOC(=O)c1cnc2c(ccc3ccccc32)c1Nc1ccc(OCC)cc1,.,-27.4%,.,?,.
CCC/C(C#CCCN1C(=O)c2ccccc2C1=O)=C1/c2ccccc2C(=O)N1c1ccccc1,-0.8%,?,-2.7%,18.4µM*,-22.8
CC[N+](C)(C)c1cccc(O)c1,11.1%,9.1%,25.2%,12.9%,18.5
CCOC(=O)c1c(C)c(C(=O)Nc2ccc3c(c2)OCO3)c(C)n1C,2.6%,-4.1%,15.6%,0.6%,0.0
Cc1ccc2c(C)c(C(=O)N(Cc3cccs3)C3CCS(=O)(=O)C3)oc2c1 (centres undefined),-21.7%,?,-17.4%,?,?
Cc1cccc(C)c1OCCCCn1c(C2CC(=O)N(c3ccc(F)cc3)C2)nc2ccccc21 (centres undefined),.,14.6µM*,.,13µM*,.
COc1cccc(NC(=O)C2CCCN(S(=O)(=O)c3c(C)nn(C)c3C)C2)c1 (centres undefined),.,14.6µM*,.,?,.
